Values joined by “and” are separate entries in the source; they are usually repeats but may differ in a detail not shown here. Equal entries are not always repeated.
Assays:
[1] = biological target: Casein kinase I isoform gamma-2 (Homo sapiens) (UniProt P78368); conditions: at 1 µM
[2] = biological target: Casein kinase I isoform gamma-3 (Homo sapiens) (UniProt Q9Y6M4); conditions: at 0.1 µM
[3] = biological target: Casein kinase I isoform gamma-3 (Homo sapiens) (UniProt Q9Y6M4); conditions: at 1 µM
[4] = biological target: Cyclin-dependent kinase 1 (Homo sapiens) (UniProt P06493); conditions: at 0.1 µM
[5] = biological target: Cyclin-dependent kinase 1 (Homo sapiens) (UniProt P06493); conditions: at 1 µM
[6] = biological target: Cyclin-dependent kinase 2 (Homo sapiens) (UniProt P24941); conditions: at 0.1 µM
[7] = biological target: Cyclin-dependent kinase 2 (Homo sapiens) (UniProt P24941); conditions: at 1 µM
[8] = biological target: Cyclin-dependent kinase 2 (Homo sapiens) (UniProt P24941); conditions: at 0.1 µM; remark: listed apart in the source
[9] = biological target: Cyclin-dependent kinase 2 (Homo sapiens) (UniProt P24941); conditions: at 1 µM; remark: listed apart in the source
[10] = biological target: T1, CDK3/Cyclin E (Homo sapiens) (UniProt P24864+Q00526); conditions: at 0.1 µM
[11] = biological target: T1, CDK3/Cyclin E (Homo sapiens); conditions: at 1 µM
[12] = biological target: Cyclin-dependent kinase 4 (Homo sapiens) (UniProt P11802); conditions: at 0.1 µM
[13] = biological target: Cyclin-dependent kinase 4 (Homo sapiens) (UniProt P11802); conditions: at 1 µM
[14] = biological target: Cyclin-dependent kinase 5 (Homo sapiens) (UniProt Q00535); conditions: at 0.1 µM
[15] = biological target: Cyclin-dependent kinase 5 (Homo sapiens) (UniProt Q00535); conditions: at 1 µM
[16] = biological target: Cyclin-dependent kinase 6 (Homo sapiens) (UniProt Q00534); conditions: at 0.1 µM
[17] = biological target: Cyclin-dependent kinase 6 (Homo sapiens) (UniProt Q00534); conditions: at 1 µM
[18] = biological target: Dual specificity protein kinase CLK2 (Homo sapiens) (UniProt P49760); conditions: at 0.1 µM
[19] = biological target: Dual specificity protein kinase CLK2 (Homo sapiens) (UniProt P49760); conditions: at 1 µM
[20] = biological target: Dual specificity protein kinase CLK3 (Homo sapiens) (UniProt P49761); conditions: at 0.1 µM
Chain of Dual specificity protein kinase CLK3 (Homo sapiens) (P49761 whole entry, looked up): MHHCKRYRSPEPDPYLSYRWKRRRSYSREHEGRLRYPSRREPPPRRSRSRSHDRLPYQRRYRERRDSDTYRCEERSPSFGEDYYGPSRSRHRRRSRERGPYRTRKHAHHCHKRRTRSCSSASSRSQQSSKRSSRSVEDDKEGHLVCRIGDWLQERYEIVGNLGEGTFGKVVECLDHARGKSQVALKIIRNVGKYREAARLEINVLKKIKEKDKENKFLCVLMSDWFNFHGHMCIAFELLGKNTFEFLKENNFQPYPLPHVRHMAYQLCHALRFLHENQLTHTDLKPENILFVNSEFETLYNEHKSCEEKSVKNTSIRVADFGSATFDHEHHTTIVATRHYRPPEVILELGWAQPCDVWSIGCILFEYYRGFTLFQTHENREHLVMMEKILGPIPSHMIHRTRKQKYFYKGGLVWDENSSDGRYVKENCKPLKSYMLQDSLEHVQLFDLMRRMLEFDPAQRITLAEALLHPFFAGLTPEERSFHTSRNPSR

Chain of Casein kinase I isoform gamma-2 (Homo sapiens) (P78368 whole entry, looked up, canonical isoform): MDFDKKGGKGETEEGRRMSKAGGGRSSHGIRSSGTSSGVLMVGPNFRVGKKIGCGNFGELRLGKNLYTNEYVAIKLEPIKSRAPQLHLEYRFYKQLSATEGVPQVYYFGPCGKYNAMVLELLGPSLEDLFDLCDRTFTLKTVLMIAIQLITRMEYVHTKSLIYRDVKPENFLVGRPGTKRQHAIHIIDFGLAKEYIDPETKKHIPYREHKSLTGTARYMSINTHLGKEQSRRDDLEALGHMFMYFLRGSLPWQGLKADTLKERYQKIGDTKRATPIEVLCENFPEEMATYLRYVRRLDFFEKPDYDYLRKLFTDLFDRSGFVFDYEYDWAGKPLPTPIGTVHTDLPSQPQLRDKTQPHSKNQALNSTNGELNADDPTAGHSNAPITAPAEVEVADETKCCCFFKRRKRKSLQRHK
Chain of Cyclin-dependent kinase 6 (Homo sapiens) (Q00534 whole entry): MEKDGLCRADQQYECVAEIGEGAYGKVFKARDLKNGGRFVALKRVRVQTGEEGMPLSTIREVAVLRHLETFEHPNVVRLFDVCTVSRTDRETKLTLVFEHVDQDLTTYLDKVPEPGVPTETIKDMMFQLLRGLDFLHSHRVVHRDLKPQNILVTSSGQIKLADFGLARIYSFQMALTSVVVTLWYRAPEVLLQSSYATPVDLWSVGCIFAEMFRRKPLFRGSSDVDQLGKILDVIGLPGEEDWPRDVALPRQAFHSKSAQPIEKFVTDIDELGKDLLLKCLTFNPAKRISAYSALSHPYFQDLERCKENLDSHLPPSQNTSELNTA
Chain of Cyclin-dependent kinase 1 (Homo sapiens) (P06493 whole entry, looked up): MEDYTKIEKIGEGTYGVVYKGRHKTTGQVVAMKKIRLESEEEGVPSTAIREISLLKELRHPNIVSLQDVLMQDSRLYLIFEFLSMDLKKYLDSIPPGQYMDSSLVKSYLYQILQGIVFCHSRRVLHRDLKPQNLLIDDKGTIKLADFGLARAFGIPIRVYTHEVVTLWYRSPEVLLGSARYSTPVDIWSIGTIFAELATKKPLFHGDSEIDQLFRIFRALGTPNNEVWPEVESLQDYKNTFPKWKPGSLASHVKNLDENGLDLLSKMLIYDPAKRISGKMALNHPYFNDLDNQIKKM
Chain of Cyclin-dependent kinase 5 (Homo sapiens) (Q00535 whole entry, looked up): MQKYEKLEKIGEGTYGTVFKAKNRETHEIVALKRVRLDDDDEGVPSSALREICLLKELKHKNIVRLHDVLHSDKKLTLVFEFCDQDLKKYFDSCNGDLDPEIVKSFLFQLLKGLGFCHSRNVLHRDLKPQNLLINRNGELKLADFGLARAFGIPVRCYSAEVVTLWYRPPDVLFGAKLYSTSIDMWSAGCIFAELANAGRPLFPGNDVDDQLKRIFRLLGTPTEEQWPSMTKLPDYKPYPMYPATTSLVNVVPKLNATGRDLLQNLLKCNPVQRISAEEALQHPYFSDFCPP
Chain of Cyclin-dependent kinase 4 (Homo sapiens) (P11802 whole entry): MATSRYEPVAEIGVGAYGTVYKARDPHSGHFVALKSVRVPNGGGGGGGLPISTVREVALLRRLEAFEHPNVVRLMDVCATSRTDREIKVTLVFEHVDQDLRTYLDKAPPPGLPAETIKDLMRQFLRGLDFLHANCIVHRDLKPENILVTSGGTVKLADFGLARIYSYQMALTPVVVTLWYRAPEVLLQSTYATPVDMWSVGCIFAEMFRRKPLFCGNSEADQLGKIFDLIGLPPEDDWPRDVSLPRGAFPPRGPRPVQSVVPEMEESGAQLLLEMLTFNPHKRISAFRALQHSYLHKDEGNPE
T1 sequence (P24864 whole entry, looked up): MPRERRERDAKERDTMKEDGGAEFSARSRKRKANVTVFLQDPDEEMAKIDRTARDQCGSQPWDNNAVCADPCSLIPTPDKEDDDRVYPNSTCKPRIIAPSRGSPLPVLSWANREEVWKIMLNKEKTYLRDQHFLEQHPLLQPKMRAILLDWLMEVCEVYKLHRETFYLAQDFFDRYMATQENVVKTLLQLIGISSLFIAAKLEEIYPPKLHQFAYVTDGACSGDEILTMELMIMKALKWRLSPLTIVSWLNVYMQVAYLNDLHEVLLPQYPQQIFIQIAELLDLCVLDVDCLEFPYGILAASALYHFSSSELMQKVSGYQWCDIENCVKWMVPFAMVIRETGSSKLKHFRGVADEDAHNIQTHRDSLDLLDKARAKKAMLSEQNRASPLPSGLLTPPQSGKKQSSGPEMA
T1 sequence (Q00526 whole entry, looked up): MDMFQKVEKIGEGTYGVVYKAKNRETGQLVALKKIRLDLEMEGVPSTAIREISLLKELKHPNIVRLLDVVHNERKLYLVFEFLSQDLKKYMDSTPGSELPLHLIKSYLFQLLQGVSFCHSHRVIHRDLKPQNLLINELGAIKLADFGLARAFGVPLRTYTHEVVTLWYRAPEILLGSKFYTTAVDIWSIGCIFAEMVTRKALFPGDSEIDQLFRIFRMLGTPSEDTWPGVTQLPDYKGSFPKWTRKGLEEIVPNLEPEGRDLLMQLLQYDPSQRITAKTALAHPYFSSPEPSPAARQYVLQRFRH
Chain of Dual specificity protein kinase CLK2 (Homo sapiens) (P49760 whole entry, looked up): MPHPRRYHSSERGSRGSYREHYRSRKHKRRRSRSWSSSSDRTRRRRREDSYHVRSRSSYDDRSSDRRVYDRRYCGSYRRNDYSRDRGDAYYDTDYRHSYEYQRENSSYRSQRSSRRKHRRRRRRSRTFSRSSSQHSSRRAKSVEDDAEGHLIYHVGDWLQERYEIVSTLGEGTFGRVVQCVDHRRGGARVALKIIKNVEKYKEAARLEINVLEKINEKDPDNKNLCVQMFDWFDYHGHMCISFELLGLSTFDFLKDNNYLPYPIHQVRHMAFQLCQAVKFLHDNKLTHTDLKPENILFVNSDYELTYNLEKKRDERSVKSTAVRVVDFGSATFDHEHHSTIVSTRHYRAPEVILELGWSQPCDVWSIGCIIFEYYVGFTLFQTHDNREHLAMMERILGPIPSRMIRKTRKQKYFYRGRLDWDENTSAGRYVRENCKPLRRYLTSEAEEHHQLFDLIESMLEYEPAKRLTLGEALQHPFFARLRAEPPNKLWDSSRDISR
Chain of Casein kinase I isoform gamma-3 (Homo sapiens) (Q9Y6M4 whole entry, looked up, canonical isoform): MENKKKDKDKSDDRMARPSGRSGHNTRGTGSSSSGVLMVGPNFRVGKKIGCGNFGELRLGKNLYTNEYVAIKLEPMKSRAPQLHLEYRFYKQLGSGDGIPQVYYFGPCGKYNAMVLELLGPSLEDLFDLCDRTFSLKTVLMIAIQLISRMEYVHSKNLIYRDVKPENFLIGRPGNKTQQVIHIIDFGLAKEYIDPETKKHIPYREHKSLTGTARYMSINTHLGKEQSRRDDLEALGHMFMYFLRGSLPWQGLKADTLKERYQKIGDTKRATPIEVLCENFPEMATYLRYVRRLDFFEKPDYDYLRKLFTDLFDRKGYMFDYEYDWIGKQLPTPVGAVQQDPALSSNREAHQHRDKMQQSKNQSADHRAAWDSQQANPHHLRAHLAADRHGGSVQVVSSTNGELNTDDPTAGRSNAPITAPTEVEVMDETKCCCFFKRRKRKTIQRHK

CN1CCC(C(=O)Nc2n[nH]c3nc(-c4ccc(O)cc4)c(Br)cc23)CC1
inhibition [1]: 2.84% and 1.66% | inhibition [2]: -0.75% and 1.55% | inhibition [3]: 3.27% and 0.25% | inhibition [4]: 7.05% and 10.3% | inhibition [5]: 43.7% and 42.6% | inhibition [6]: 16.2% and 18.6% | inhibition [7]: 63.1% and 63.2% | inhibition [8]: 9.58% and 5.38% | inhibition [9]: 38.8% and 32.5% | inhibition [10]: 12.5% and 12.3% | inhibition [11]: 56.1% and 53.4% | inhibition [12]: 48% and 51.8% | inhibition [13]: 76.6% and 78.3% | inhibition [14]: 0.17% and 1.86% | inhibition [15]: 13.3% and 11.5% | inhibition [16]: 36.9% and 34.2% | inhibition [17]: 76.5% and 74% | inhibition [18]: 2.03% and 1.85% | inhibition [19]: 3.04% and 2.87% | inhibition [20]: -1.53% and 0.88%

O=C(O[C@H]1CN[C@H](C#Cc2cc3ncnc(Nc4ccc5c(cnn5Cc5ccccc5)c4)c3s2)C1)N1CCOCC1
inhibition [1]: 0.77% | inhibition [2]: -1.09% | inhibition [3]: 1.79% | inhibition [4]: 2.44% | inhibition [5]: 4.08% | inhibition [6]: 0.92% | inhibition [7]: -1.09% | inhibition [8]: 3.48% | inhibition [9]: 2.34% | inhibition [10]: -0.1% | inhibition [11]: -1.05% | inhibition [12]: 0.36% | inhibition [13]: 3.2% | inhibition [14]: 2.53% | inhibition [15]: 3.35% | inhibition [16]: -1.23% | inhibition [17]: 0.26% | inhibition [18]: -1.51% | inhibition [19]: -0.74% | inhibition [20]: -0.96%

COc1cc(Nc2ncc(-c3ccccc3)o2)cc(OC)c1
inhibition [1]: 5.36% | inhibition [2]: 5.09% | inhibition [3]: 3.43% | inhibition [4]: 0.36% | inhibition [5]: 4.4% | inhibition [6]: 1.87% | inhibition [7]: 12.7% | inhibition [8]: 3.39% | inhibition [9]: 15.1% | inhibition [10]: -1.04% | inhibition [11]: 6.13% | inhibition [12]: 3.96% | inhibition [13]: 14.9% | inhibition [14]: -0.03% | inhibition [15]: 6.57% | inhibition [16]: 4.07% | inhibition [17]: 29.8% | inhibition [18]: 2.97% | inhibition [19]: 2.12% | inhibition [20]: 0.59%

COc1c(C(N)=O)cc(-c2ccc(Cl)cc2)cc1-c1ccc(S(N)(=O)=O)cc1
inhibition [1]: 5.53% | inhibition [2]: 3.12% | inhibition [3]: 5.9% | inhibition [4]: 2.31% | inhibition [5]: -0.03% | inhibition [6]: 3.12% | inhibition [7]: 3.62% | inhibition [8]: 2.17% | inhibition [9]: 3.13% | inhibition [10]: -4.73% | inhibition [11]: -0.77% | inhibition [12]: 3.98% | inhibition [13]: 3.06% | inhibition [14]: 0.65% | inhibition [15]: 0.17% | inhibition [16]: -0.9% | inhibition [17]: -0.36% | inhibition [18]: 3.22% | inhibition [19]: 5.16% | inhibition [20]: 0.71%

COc1ccc(-c2nn3ncccc3c2-c2ccnc(Nc3ccc(F)c(F)c3)n2)cc1
inhibition [1]: 3.56% | inhibition [2]: 3.89% | inhibition [3]: 3.22% | inhibition [4]: -0.93% | inhibition [5]: 2.75% | inhibition [6]: 0.74% | inhibition [7]: 3.93% | inhibition [8]: 3.63% | inhibition [9]: 3.97% | inhibition [10]: 1.3% | inhibition [11]: 0.42% | inhibition [12]: 0.25% | inhibition [13]: 1.71% | inhibition [14]: 0.48% | inhibition [15]: 1.15% | inhibition [16]: 5.13% | inhibition [17]: 3.48% | inhibition [18]: -1.03% | inhibition [19]: 0.41% | inhibition [20]: 2.08%

c1ccc(-c2n[nH]cc2-c2ccnc(-c3ccc(OCCn4ccnc4)cc3)c2)nc1
inhibition [1]: 4.02% | inhibition [2]: 0.42% | inhibition [3]: 5.22% | inhibition [4]: -0.35% | inhibition [5]: 1.46% | inhibition [6]: 1.03% | inhibition [7]: -8.72% | inhibition [8]: 2.23% | inhibition [9]: 5.64% | inhibition [10]: 2.33% | inhibition [11]: 0.94% | inhibition [12]: 1.86% | inhibition [13]: 6.97% | inhibition [14]: 1.11% | inhibition [15]: 4.49% | inhibition [16]: 1.43% | inhibition [17]: 10% | inhibition [18]: 0.61% | inhibition [19]: 1.21% | inhibition [20]: 3.95%

COC(=O)Nc1nc2cc(Oc3ccc(NC(=O)Nc4ccccc4)cc3)ccc2[nH]1
inhibition [1]: 1.9% | inhibition [2]: 0.58% | inhibition [3]: 1.63% | inhibition [4]: 1.24% | inhibition [5]: 1.72% | inhibition [6]: 1.21% | inhibition [7]: 0.35% | inhibition [8]: 1.69% | inhibition [9]: 3.15% | inhibition [10]: 2.16% | inhibition [11]: -3.23% | inhibition [12]: 0.66% | inhibition [13]: 1.41% | inhibition [14]: 0.28% | inhibition [15]: 0.86% | inhibition [16]: 0.73% | inhibition [17]: -1.23% | inhibition [18]: 1.75% | inhibition [19]: -1.36% | inhibition [20]: 1.37%

O=C1Nc2ccccc2/C1=C1\CCc2cc(O)ccc21
inhibition [1]: 8.01% | inhibition [2]: 4.01% | inhibition [3]: 6.11% | inhibition [4]: 1.03% | inhibition [5]: 3.82% | inhibition [6]: 3.01% | inhibition [7]: 5.49% | inhibition [8]: 5.72% | inhibition [9]: 10.6% | inhibition [10]: 4.58% | inhibition [11]: 2.91% | inhibition [12]: 3.57% | inhibition [13]: 7.74% | inhibition [14]: 1.5% | inhibition [15]: 7.54% | inhibition [16]: 3.57% | inhibition [17]: 30.5% | inhibition [18]: 2.81% | inhibition [19]: 13.6% | inhibition [20]: 1.61%

CS(=O)(=O)CCNCc1ccoc1-c1ccc2ncnc(Nc3ccc(OCc4ccccc4)cc3)c2c1
inhibition [1]: 0.93% | inhibition [2]: 1.14% | inhibition [3]: 0.44% | inhibition [4]: -0.72% | inhibition [5]: 1.35% | inhibition [6]: 1.48% | inhibition [7]: 3.32% | inhibition [8]: 1.98% | inhibition [9]: 3.45% | inhibition [10]: -1.56% | inhibition [11]: -1.1% | inhibition [12]: 0.34% | inhibition [13]: 2.91% | inhibition [14]: 0.75% | inhibition [15]: 1.14% | inhibition [16]: -0.43% | inhibition [17]: 5.44% | inhibition [18]: 0.36% | inhibition [19]: -2.93% | inhibition [20]: -0.17%

CNC(=O)c1sc(-n2cnc3cc(OC)c(OC)cc32)cc1OCc1ccccc1C(F)(F)F
inhibition [1]: 3.65% | inhibition [2]: 3.86% | inhibition [3]: 4.26% | inhibition [4]: 0.69% | inhibition [5]: 2.03% | inhibition [6]: 0.22% | inhibition [7]: 1.77% | inhibition [8]: 2.17% | inhibition [9]: 3.8% | inhibition [10]: 0.35% | inhibition [11]: -1.01% | inhibition [12]: 1.64% | inhibition [13]: 3.5% | inhibition [14]: 0.36% | inhibition [15]: 1.5% | inhibition [16]: -0.46% | inhibition [17]: 1.53% | inhibition [18]: 1.74% | inhibition [19]: -1.57% | inhibition [20]: 0.24%

O=C(O[C@H]1CN[C@H](C#Cc2cc3ncnc(Nc4ccc5c(ccn5Cc5cc(F)ccc5F)c4)c3s2)C1)N1CCOCC1
inhibition [1]: 5.86% | inhibition [2]: 2.96% | inhibition [3]: 4.98% | inhibition [4]: -0.04% | inhibition [5]: 1.97% | inhibition [6]: 1.56% | inhibition [7]: 4.93% | inhibition [8]: 3.67% | inhibition [9]: 2.07% | inhibition [10]: 4.08% | inhibition [11]: -2.16% | inhibition [12]: 2.17% | inhibition [13]: 1.93% | inhibition [14]: 1.09% | inhibition [15]: 0.14% | inhibition [16]: -1.14% | inhibition [17]: 1.5% | inhibition [18]: 1.29% | inhibition [19]: 0.52% | inhibition [20]: 1.27%

COc1cccc(-n2ncc3c(N/N=C/c4ccc(C(=O)NCCN(C)C)cc4)ncnc32)c1
inhibition [1]: 8.69% | inhibition [2]: 1.94% | inhibition [3]: 11.9% | inhibition [4]: 44.7% | inhibition [5]: 77.2% | inhibition [6]: 36.1% | inhibition [7]: 89.9% | inhibition [8]: 13.4% | inhibition [9]: 48.4% | inhibition [10]: 5.6% | inhibition [11]: 50.1% | inhibition [12]: 40.6% | inhibition [13]: 71.4% | inhibition [14]: 37.9% | inhibition [15]: 74.3% | inhibition [16]: 47.9% | inhibition [17]: 81.5% | inhibition [18]: 21.6% | inhibition [19]: 73.7% | inhibition [20]: 5.88%
